# Measurements from PMC5540273 (PLoS ONE, 2017).
# Key:
# Settings in all cases: concentration: 1 μM, replicates: in singlicate; n = 1
# NDR1 = test system: T1, NDR1
# T1 construct: gene STK38
# NDR2 = test system: NDR2
# NEK10 = test system: NEK10
# NEK11 = test system: NEK11
# NEK1 = test system: NEK1
# NEK2 = test system: NEK2
# NEK3 = test system: NEK3
# NEK4 = test system: NEK4
# NEK5 = test system: NEK5
# NEK6 = test system: NEK6
# NEK7 = test system: NEK7
# NEK9 = test system: NEK9
# NIK = test system: T2, NIK
# T2 construct: gene MAP3K14
# NIM1 = test system: T3, NIM1
# T3 construct: gene MGC42105
# NLK = test system: NLK
# OSR1 = test system: T4, OSR1
# T4 construct: gene OXSR1
# PAK1 = test system: PAK1
# PAK2 = test system: PAK2
# PAK3 = test system: PAK3
# PAK4 = test system: PAK4
# 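Further: KINOMEscan kinase panel screen.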
SMILES,%Inh (NDR1) [%],%Inh (NDR2) [%],%Inh (NEK10) [%],%Inh (NEK11) [%],%Inh (NEK1) [%],%Inh (NEK2) [%],%Inh (NEK3) [%],%Inh (NEK4) [%],%Inh (NEK5) [%],%Inh (NEK6) [%],%Inh (NEK7) [%],%Inh (NEK9) [%],%Inh (NIK) [%],%Inh (NIM1) [%],%Inh (NLK) [%],%Inh (OSR1) [%],%Inh (PAK1) [%],%Inh (PAK2) [%],%Inh (PAK3) [%],%Inh (PAK4) [%]
COc1ccc2nc(-c3cccc(C)n3)nc(Nc3ccncc3)c2c1 [GSK204919],0,0,3,7,0,0,0,11,17,0,0,0,0,0,52,10,8,14,7,0
Clc1cc(Cl)cc(Nc2ccnc(Nc3cc(Cl)cc(Cl)c3)n2)c1 [GSK175726],21,11,4,8,1,4,16,0,23,0,0,7,0,0,17,0,12,0,0,6
COc1ccc(C2=C(Nc3cccc(C(=O)O)c3)C(=O)NC2=O)cc1 [SB-390765],2,13,2,30,0,10,31,23,0,13,28,2,10,45,1,22,0,27,0,0
COc1ccc(Nc2nccc(-c3cccc(NC(=O)c4cc5cc(F)ccc5[nH]4)c3)n2)cc1 [GSK1229782],0,34,40,16,12,3,12,9,29,1,0,21,50,13,9,18,36,35,13,22
NC(=O)c1nnc2ccccc2c1N,20,0,85,0,0,16,31,4,3,10,0,0,69,14,2,31,0,7,5,0
Cc1ccc(-c2cc(-c3c[nH]nc3-c3ccccn3)ccn2)cc1 [GW684088],20,47,0,30,0,0,8,0,11,0,0,0,47,17,22,5,14,18,0,19
COc1cc2ncn(-c3cc(OCC4CCCO4)c(C(N)=O)s3)c2cc1OC (stereo not shown) [GSK204607],12,10,0,0,11,28,5,0,10,0,0,0,19,23,15,0,0,0,9,0
CN1C(=O)C(Nc2ccc(Cl)c(C(=O)O)c2)=C(c2ccc(Cl)cc2)C1=O [SB-404290],0,1,0,30,0,5,0,21,0,0,15,10,0,9,17,13,0,18,22,0
Cl.O=C(Nc1cccc(-c2nn3ncccc3c2-c2ccnc(Nc3cccnc3)n2)c1)c1c(F)cccc1F [GSK312879],0,0,7,0,0,14,0,23,0,0,7,0,24,11,15,23,15,19,9,0
COc1ccccc1-c1ccc2c(NC(=O)C3CC3)n[nH]c2n1 [SB-711239],8,0,11,33,0,22,0,6,0,4,6,5,0,19,15,64,5,0,7,12
Cn1cncc1-c1ccc2ncnc(Nc3ccc(OCc4ccccc4)cc3)c2c1 [GW320571],0,0,3,0,0,0,0,11,0,6,0,12,0,19,11,19,0,0,2,0
O=C(Nc1ccccc1)Nc1cccc(Oc2ccc3nccn3n2)c1,4,0,0,0,0,0,8,0,0,0,0,36,7,19,22,0,0,0,0,0
Fc1cc(Cl)ccc1Nc1ccnc2cc(I)ccc12 [GW551191],18,0,25,0,0,4,0,11,0,0,0,5,7,19,59,6,18,9,14,0
Cc1csc(-c2nc(Nc3ccncc3)c3ccccc3n2)n1 [GW869640],27,25,17,9,0,0,19,28,0,4,0,16,32,40,64,17,12,56,28,9
COc1cccc(NC(=O)NC2CCN(c3ccnc(Nc4ccc(F)cc4)n3)C2)c1 (stereo not shown) [GSK1379721],9,27,0,2,0,1,6,0,29,0,16,35,2,14,0,4,0,0,0,0
COc1ccc(CNC(=O)NC2CCN(c3ccnc(Nc4cc(OC)c(OC)c(OC)c4)n3)C2)cc1 (stereo not shown) [GSK1379748],21,44,6,18,8,0,20,30,93.1,0,15,15,25,0,17,0,3,0,0,0
Cc1cccc(-c2cc(Nc3ccncc3)c3ccccc3n2)n1 [GSK223675],0,0,0,0,0,0,17,0,0,0,0,8,14,0,10,6,6,2,0,0
Cn1ccc2ncnc(Oc3ccc(NC(=O)Nc4ccccc4)cc3)c21,9,0,18,0,0,3,12,0,0,0,0,0,6,0,11,0,10,17,40,10
Cc1cc(-c2ccc3c(c2)CC[C@@H](N[C@@H](C)c2ccccc2)C3)cnc1N.Cl [GW412617],0,0,63,20,0,3,0,16,0,14,9,0,77,22,0,8,0,16,0,36
Cc1ccc(NC(=O)Nc2cc(C(C)(C)C)nn2-c2ccccc2)cc1 [GSK1014915],0,0,19,0,0,12,8,10,0,0,6,0,35,3,14,0,0,2,76,0
CC1=C(C(=O)Nc2cc3cn[nH]c3cc2F)C(c2ccc(C(F)(F)F)cc2)CC(=O)N1 (stereo not shown) [GSK429286],23,0,7,0,0,0,6,24,0,0,0,0,27,12,13,18,0,4,45,0
Cc1ccc(NC(=O)Nc2cccc(Cl)c2)cc1-c1ccc(C(=O)Nc2ccncc2)cc1 [GSK1398468],25,0,3,0,0,2,16,0,20,0,0,0,2,11,38,12,19,0,0,0
Nc1ncnc2[nH]c(-c3ccccc3)nc12 [AH5015],0,0,49,71,4,18,53,26,32,0,7,1,50,21,0,17,30,48,100,0
COc1cc2ncnc(Nc3ccc4nc(-c5ccccc5)[nH]c4c3)c2cc1OC.Cl [GW282450],17,0,14,2,0,0,0,4,29,0,0,22,23,18,38,11,9,9,0,0
O=C(Nc1n[nH]c2cc(-c3cccc(F)c3F)ccc12)C1CC1 [SB-733894],5,0,0,0,0,5,39,3,0,0,7,0,0,0,72,0,3,41,2,12
Cl.Oc1ccc(-c2nc(-c3ccccc3)[nH]c2-c2ccncc2)cc1 [SB-428218],12,5,9,24,0,3,15,29,6,0,0,0,74,38,45,0,55,55,20,0
Cn1ccc2ncnc(Oc3cccc(C(=O)Nc4ccccc4)c3)c21,14,0,0,0,0,0,0,0,0,17,0,0,0,0,4,0,0,0,9,21
COc1ccc(Nc2nccc(NCCNC(=O)Nc3ccccc3F)n2)cc1 [GSK1379901],26,0,13,0,0,0,19,0,3,0,0,0,9,9,7,8,0,0,0,0
CC(C)(C)c1ccc(C(=O)Nc2cn3cc(-c4cccnc4)ccc3n2)cc1,49,0,2,0,13,8,54,0,31,13,4,0,20,22,1,0,36,36,51,24
